Assay [1] can be described thus: ATG_E_Box_CIS: Attagene CIS-FACTORIAL HepG2 Assay for human Enhancer Box (E-box) (AID 2282936). The following applies: HepG2 E-box cis-reporter transcription, actives raise or lower the signal. Summed up:
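Cells: HepG2 (human liver), transient MRTU transfection. Exposure 24 h. RNA → oligo(dT) RT → PCR → 6-FAM label → HpaI → CE. Activity fitted both directions relative to DMSO.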

A short description of assay [2]: ATG_M_61_CIS: Attagene CIS-FACTORIAL HepG2 Assay for M61 Transcription Factor (Internal Marker) (AID 2282937). The following applies: HepG2 Attagene CIS-FACTORIAL M61 internal marker reporter; actives raise or lower the signal. In a few lines:
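This endpoint serves as an internal background control within a multiplexed HepG2 cis-reporter panel. Cells are exposed for 24 h; reporter mRNA is amplified, fluorescently labelled and sized by capillary electrophoresis, with DMSO as negative control.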

Assay [3] can be described thus: ATG_EGR_CIS: Attagene CIS-FACTORIAL HepG2 Assay for human Early Growth Response 1 (EGR1) (AID 2282938). The following applies: HepG2 Attagene CIS-FACTORIAL EGR reporter mRNA; actives raise or lower the signal. Summed up:
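HepG2, transient MRTU transfection (cis promoters), 24 h compound. RNA → RT (oligo-dT) → PCR → 6-FAM labelling → HpaI cut → CE fluorescence. Bidirectional fit, DMSO baseline.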

A short description of assay [4]: ATG_M_19_CIS: Attagene CIS-FACTORIAL HepG2 Assay for M19 Transcription Factor (Internal Marker) (AID 2282939). The following applies: HepG2 Attagene CIS-FACTORIAL M19 internal marker reporter; actives raise or lower the signal. Summed up: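 Readout: fluorescent reporter-transcript fragments by capillary electrophoresis after RT-PCR. Human HepG2 liver cells carried transfected MRTU constructs reporting endogenous transcription-factor activity; exposure 24 h. Gain or loss of signal fitted relative to DMSO.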

Assay [5] in a line: ATG_ERE_CIS: Attagene CIS-FACTORIAL HepG2 Assay for Estrogen Response Element (ERE) (AID 2282940). The following applies: HepG2 ERE cis-reporter, Attagene RNA transcript; actives raise or lower the signal. Summed up: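 Readout: reporter mRNA induction by RT-PCR, FAM-labelled primer extension, HpaI digestion and capillary electrophoresis, 24 h after dosing transfected HepG2 cells. Endogenous transcription factors act on cis-element-regulated reporters. Gain or loss fitted against DMSO.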

Assay [6] in a line: ATG_Ets_CIS: Attagene CIS-FACTORIAL HepG2 Assay for human Erythroblast Transformation Specific (ETS) (AID 2282941). The following applies: HepG2 ETS cis-reporter transcription, actives raise or lower the signal. Summed up:
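After transient cis-reporter transfection, HepG2 cells receive test chemical for 24 h. Reporter mRNA levels, measured by RT-PCR and capillary electrophoresis fluorescence, are analysed bidirectionally relative to the DMSO baseline.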

Assay [7] concerns the target Hepatocyte nuclear factor 3-beta (Homo sapiens) (UniProt Q9Y261). The assay is described as follows: ATG_FoxA2_CIS: Attagene CIS-FACTORIAL HepG2 Assay for human Forkhead box A2 (FOXA2) (AID 2282942). The following applies: HepG2 cis-reporter transcription factor activity, 24 h; actives raise or lower the signal. In a few lines: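 Cells: HepG2, transient multiplex reporter transfection. Exposure 24 h. Detection: reporter-specific RT-PCR, fluorescent labelling, restriction digest, capillary electrophoresis. Analysis: bidirectional curve fit, DMSO as negative control.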

Assay [8] can be described thus: ATG_FoxO_CIS: Attagene CIS-FACTORIAL HepG2 Assay for human Forkhead box O (FoxO) (AID 2282943). The following applies: HepG2 Attagene cis-reporter, FoxO element, mRNA; actives raise or lower the signal. Summed up:
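Endogenous transcription factor activity read from multiplexed cis-promoter reporter transcripts in transiently transfected HepG2, 24 h after dosing. Reporter RNA measured via RT-PCR plus capillary electrophoresis of FAM-labeled products; gain or loss relative to DMSO.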

The nature of assay [9]: ATG_GATA_CIS: Attagene CIS-FACTORIAL HepG2 Assay for human GATA Binding Protein (AID 2282944). The following applies: HepG2 GATA cis-element reporter, Attagene multiplex mRNA; actives raise or lower the signal. In a few lines:
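Read-out: fluorescent reporter mRNA fragments resolved by capillary electrophoresis after RT-PCR. Human liver HepG2 cells carried transiently transfected cis-regulated reporter constructs; chemicals incubated 24 h; gain or loss of signal fitted relative to DMSO.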

Assay [10] in a line: ATG_GLI_CIS: Attagene CIS-FACTORIAL HepG2 Assay for human Zinc Finger Protein GLI1 (AID 2282945). The following applies: HepG2, Attagene cis-factorial reporter mRNA, GLI element; actives raise or lower the signal. In a few lines: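 Bidirectional curve fits relative to DMSO, using reporter mRNA levels from RT-PCR plus capillary electrophoresis. Cells were HepG2 transiently carrying cis-regulated reporter constructs, harvested 24 h after dosing.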

The target of assay [11] is Bile acid receptor (Homo sapiens) (UniProt Q96RI1). The experiment in a line: ATG_IR1_CIS: Attagene CIS-FACTORIAL HepG2 Assay for human Nuclear Receptor Subfamily 1 Group H Member 4 (NR1H4), IR1 submotif (AID 2282946). The following applies: IR1 reporter transcription, actives raise or lower the signal. Summed up:
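Cells (human HepG2) carry transiently transfected cis-promoter reporter transcription units. Compounds are incubated 24 h, total RNA is reverse-transcribed and amplified, and labelled fragments are resolved by capillary electrophoresis. Curves use DMSO as baseline.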

Assay [12] is described as follows: ATG_GRE_CIS: Attagene CIS-FACTORIAL HepG2 Assay for human Glucocorticoid Response Elements (GRE) (AID 2282947). The following applies: HepG2 GRE cis-reporter, Attagene multiplex mRNA; actives raise or lower the signal. In a few lines:
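Transient MRTU transfection of human HepG2 liver cells; cis-regulated reporters report endogenous factors. 24 h dosing → RNA isolation → RT-PCR → 6-FAM primer extension → HpaI cut → CE fragment analysis. Bidirectional fit, DMSO negative control.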

Assay [13] in a line: ATG_ISRE_CIS: Attagene CIS-FACTORIAL HepG2 Assay for human Interferon Regulatory Factor 1 (IRF1) binding to an Interferon-Stimulated Response Element (ISRE) (AID 2282948). The following applies: HepG2 ISRE cis-reporter (Attagene), mRNA transcription readout; actives raise or lower the signal. Summed up:
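Quantitation relies on labelled RT-PCR fragments separated by capillary electrophoresis. Human HepG2 cells bearing cis-promoter reporter constructs were treated 24 h; DMSO served as baseline for bidirectional fitting.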

Assay [14] can be described thus: ATG_M_32_CIS: Attagene CIS-FACTORIAL HepG2 Assay for M32 Transcription Factor (Internal Marker) (AID 2282949).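 Note: background control marker of the multiplexed CIS panel rather than a real target.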 The following applies: HepG2 Attagene cis-factorial M32 reporter, mRNA; actives raise or lower the signal. Summed up: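 Fluorescent capillary electrophoresis peaks of HpaI-digested, FAM-labelled RT-PCR reporter products give the signal. Source: transiently transfected human liver HepG2 cells, 24 h after chemical dosing; bidirectional fitting against DMSO.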

Assay [15] in a line: ATG_M_06_CIS: Attagene CIS-FACTORIAL HepG2 Assay for M06 Transcription Factor (Internal Marker) (AID 2282950). The following applies: HepG2 Attagene CIS-FACTORIAL M06 internal marker reporter; actives raise or lower the signal. Summed up: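 Terse: HepG2, transient MRTU transfection (FuGene 6), 24 h dosing; total RNA, oligo(dT) RT, PCR, FAM label, HpaI cut, capillary electrophoresis; bidirectional fit vs DMSO baseline; background-control endpoint.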

Assay [16] concerns the target Hypoxia-inducible factor 1-alpha (Homo sapiens) (UniProt Q16665). The experiment in a line: ATG_HIF1a_CIS: Attagene CIS-FACTORIAL HepG2 Assay for human Hypoxia Inducible Factor 1 (HIF1A) (AID 2282951). The following applies: HepG2 Attagene cis-factorial HIF1a reporter transcription; actives raise or lower the signal. In a few lines:
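HepG2, transient cis-reporter library, 24 h dosing. RNA → RT (oligo dT) → PCR → 6-FAM primer extension → HpaI → CE. Bidirectional curve fit vs DMSO.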

The target of assay [17] is Hepatocyte nuclear factor 6 (Homo sapiens) (UniProt Q9UBC0). The assay is described as follows: ATG_HNF6_CIS: Attagene CIS-FACTORIAL HepG2 Assay for human Hepatocyte Nuclear Factor 6 (HNF6) (AID 2282952). The following applies: HepG2 Attagene cis-factorial HNF6 reporter transcription; actives raise or lower the signal. In a few lines:
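HepG2 cells transiently transfected with cis-element-driven multiplexed reporter units measuring endogenous transcription factor activity. After 24 h exposure, reporter mRNA quantified by RT-PCR, FAM-labelled fragments and capillary electrophoresis; bidirectional fitting versus DMSO.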

In assay [18] the target is Heat shock factor protein 1 (Homo sapiens) (UniProt Q00613). The assay is described as follows: ATG_HSE_CIS: Attagene CIS-FACTORIAL HepG2 Assay for human Heat Shock Transcription Factor 1 (HSE) (AID 2282953). The following applies: HepG2 HSE cis-reporter, Attagene RNA transcription; actives raise or lower the signal. Summed up:
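Read-out: fluorescence of reporter-specific RT-PCR fragments separated by capillary electrophoresis. HepG2 carrying transfected cis-element reporter units; 24 h dosing; activity fitted in both directions relative to DMSO baseline.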

The nature of assay [19]: ATG_MRE_CIS: Attagene CIS-FACTORIAL HepG2 Assay for human Metal Responsive Element (MRE) (AID 2282954). The following applies: HepG2 MRE cis-reporter transcription, Attagene multiplex; actives raise or lower the signal. Summed up: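 Transient MRTU transfection of HepG2 (FuGene 6); 24 h dosing; total RNA → oligo(dT) RT, PCR, 6-FAM primer extension, HpaI cut, CE. Bidirectional fit vs DMSO.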

Assay [20] is described as follows: ATG_PBREM_CIS: Attagene CIS-FACTORIAL HepG2 Assay for human Phenobarbital-responsive Enhancer Module (PBREM) (AID 2282955). The following applies: HepG2 PBREM cis-reporter, Attagene multiplexed transcription; actives raise or lower the signal. Summed up:
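HepG2, transient MRTU transfection, 24 h dosing; RNA → oligo(dT) RT → PCR → 6-FAM extension → HpaI → CE. Bidirectional fit vs DMSO.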

Where “and” joins values, the source holds several entries; their conditions need not be identical. Equal values may be shown once. More than one record can exist for a structure, and the calls need not agree. Calls of active or inactive are those of the source. Rule for the calls: active = hit-call score of the fitted dose curve at least 0.9, where 1 is the maximum; inactive = score below 0.9.

As usually defined, the AC50 is the midpoint of the concentration-response curve, whichever way the signal moves.

Bile acid receptor (Homo sapiens), sequence (Q96RI1 whole entry, looked up, the tested form may be a part): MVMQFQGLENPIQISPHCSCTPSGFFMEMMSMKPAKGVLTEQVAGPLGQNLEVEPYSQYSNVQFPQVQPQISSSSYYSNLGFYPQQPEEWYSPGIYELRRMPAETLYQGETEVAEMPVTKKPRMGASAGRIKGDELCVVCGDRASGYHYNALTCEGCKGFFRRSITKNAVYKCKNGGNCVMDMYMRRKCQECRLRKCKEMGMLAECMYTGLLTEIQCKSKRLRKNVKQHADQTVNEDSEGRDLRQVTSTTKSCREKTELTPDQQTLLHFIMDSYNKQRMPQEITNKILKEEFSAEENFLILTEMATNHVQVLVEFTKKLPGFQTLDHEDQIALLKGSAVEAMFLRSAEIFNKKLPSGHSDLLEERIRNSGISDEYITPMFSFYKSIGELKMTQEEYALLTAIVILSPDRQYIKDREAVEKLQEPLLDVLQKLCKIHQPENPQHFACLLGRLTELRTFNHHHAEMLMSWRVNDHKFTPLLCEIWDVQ
Hepatocyte nuclear factor 6 (Homo sapiens), sequence (Q9UBC0 whole entry, looked up, the tested form may be a part): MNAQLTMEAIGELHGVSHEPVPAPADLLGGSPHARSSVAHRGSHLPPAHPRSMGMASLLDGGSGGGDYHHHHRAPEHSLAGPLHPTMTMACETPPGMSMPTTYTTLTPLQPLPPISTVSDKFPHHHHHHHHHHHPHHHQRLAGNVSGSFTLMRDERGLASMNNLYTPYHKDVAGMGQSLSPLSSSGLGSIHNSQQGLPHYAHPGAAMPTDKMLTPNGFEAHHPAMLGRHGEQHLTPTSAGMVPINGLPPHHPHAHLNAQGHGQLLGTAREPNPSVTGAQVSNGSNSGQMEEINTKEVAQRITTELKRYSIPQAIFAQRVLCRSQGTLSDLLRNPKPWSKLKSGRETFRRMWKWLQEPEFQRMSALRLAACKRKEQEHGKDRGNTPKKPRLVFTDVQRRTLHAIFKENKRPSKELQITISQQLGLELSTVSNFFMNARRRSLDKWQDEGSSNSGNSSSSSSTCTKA
Hypoxia-inducible factor 1-alpha (Homo sapiens), sequence (Q16665 whole entry, looked up): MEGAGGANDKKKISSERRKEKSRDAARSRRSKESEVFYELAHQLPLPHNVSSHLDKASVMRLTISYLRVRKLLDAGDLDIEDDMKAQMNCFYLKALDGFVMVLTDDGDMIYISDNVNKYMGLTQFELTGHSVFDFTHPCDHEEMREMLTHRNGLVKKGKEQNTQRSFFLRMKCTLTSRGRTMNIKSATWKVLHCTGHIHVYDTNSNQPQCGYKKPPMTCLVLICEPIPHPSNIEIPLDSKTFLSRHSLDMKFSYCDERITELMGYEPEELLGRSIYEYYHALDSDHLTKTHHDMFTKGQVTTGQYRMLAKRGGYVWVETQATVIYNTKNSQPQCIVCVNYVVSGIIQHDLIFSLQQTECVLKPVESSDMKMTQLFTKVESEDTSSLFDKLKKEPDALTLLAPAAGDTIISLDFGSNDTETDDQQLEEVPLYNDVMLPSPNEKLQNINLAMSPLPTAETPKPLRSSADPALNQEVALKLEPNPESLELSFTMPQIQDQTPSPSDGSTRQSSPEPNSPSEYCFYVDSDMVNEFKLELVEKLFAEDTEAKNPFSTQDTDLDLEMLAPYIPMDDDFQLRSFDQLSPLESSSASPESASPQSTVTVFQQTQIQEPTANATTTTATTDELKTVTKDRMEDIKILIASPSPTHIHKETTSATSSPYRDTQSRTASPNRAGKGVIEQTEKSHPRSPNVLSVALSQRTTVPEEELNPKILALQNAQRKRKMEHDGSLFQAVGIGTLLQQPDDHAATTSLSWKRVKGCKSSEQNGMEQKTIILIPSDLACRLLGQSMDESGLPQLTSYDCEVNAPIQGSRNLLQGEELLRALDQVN
Hepatocyte nuclear factor 3-beta (Homo sapiens), sequence (Q9Y261 whole entry, looked up): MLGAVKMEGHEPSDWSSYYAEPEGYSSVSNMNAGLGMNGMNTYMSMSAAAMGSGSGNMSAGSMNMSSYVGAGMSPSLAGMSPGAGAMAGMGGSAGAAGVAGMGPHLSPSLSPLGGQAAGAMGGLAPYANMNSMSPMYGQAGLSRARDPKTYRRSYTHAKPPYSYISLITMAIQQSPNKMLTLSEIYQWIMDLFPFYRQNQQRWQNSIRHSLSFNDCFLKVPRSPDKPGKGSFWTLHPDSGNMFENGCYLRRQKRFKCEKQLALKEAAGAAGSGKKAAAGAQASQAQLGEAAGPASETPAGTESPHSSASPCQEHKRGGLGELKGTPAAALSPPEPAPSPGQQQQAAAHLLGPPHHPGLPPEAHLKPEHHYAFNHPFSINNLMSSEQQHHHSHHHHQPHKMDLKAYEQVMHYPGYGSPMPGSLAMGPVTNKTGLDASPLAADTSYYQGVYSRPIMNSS
Heat shock factor protein 1 (Homo sapiens), sequence (Q00613 whole entry, looked up, the tested form may be a part): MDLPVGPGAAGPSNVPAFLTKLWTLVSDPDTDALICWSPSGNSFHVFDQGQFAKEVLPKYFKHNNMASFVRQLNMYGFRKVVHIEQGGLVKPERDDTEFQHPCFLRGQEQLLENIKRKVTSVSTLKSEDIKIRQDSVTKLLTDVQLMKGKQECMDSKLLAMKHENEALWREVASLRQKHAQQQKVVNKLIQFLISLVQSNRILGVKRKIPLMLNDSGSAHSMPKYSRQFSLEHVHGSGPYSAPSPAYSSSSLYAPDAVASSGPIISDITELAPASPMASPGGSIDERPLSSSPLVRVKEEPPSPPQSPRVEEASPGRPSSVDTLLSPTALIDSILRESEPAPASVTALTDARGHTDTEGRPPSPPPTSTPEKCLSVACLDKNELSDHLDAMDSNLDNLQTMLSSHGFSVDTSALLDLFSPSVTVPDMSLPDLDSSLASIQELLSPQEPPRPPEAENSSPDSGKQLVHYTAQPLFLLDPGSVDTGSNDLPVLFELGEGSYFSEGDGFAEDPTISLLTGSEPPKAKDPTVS

Regarding `NS(=O)(=O)C(F)(F)C(F)(F)C(F)(F)C(F)(F)C(F)(F)C(F)(F)C(F)(F)C(F)(F)F`, the AC50 in [1] was 240 µM (active); in [3], 52 µM (active) and 40.8 µM (active); in assay [5], 14.2 µM (active) and 38.2 µM (active) and 5.74 µM (active); in assay [6] it was 38.8 µM (active); in assay [7], 258 µM (active); in [11], 9.66 µM (active). The AC50 in [13] is 91.1 µM (active) and 35.8 µM (active); in assay [16], 8.26 µM (active); in [17], 96.7 µM (active); in [18], 59.8 µM (active) and 115 µM (active) and 28.3 µM (active); in assay [19], 52.2 µM (active) and 39.2 µM (active) and 50 µM (active); in assay [20], 46.7 µM (active) and 33.8 µM (active). Also, the result in [1], in [2], in assay [3], in assay [4], in assay [6] and in assay [7] was inactive. Further, the compound was classed as inactive in [8], in assay [9], in assay [10], in assay [11], in assay [12] and in assay [13]. Also, the compound was called inactive in assay [14], in assay [15], in assay [16], in assay [17] and in assay [20].
On to `c1ccc(-c2ccccc2)cc1`, for which the outcome in [1], in [2], in [3], in assay [4], in assay [6] and in [7] was inactive. The compound was classed as inactive in [8], in assay [9], in [10], in assay [11], in assay [12] and in assay [14]. For the same compound, the call in [15], in assay [16], in [17], in assay [18] and in [19] was inactive. Besides, the AC50 in [5] is 81.8 µM (active); in assay [13] it was 110 µM (active).
Regarding `Oc1ccc(C(c2ccc(O)cc2)(C(F)(F)F)C(F)(F)F)cc1`, the result in assay [2], in assay [3], in assay [4], in [6], in assay [7] and in assay [8] was inactive. Further, the compound was called inactive in [9], in assay [10], in [12], in [13], in [14] and in assay [15]. Moreover, the result in assay [16], in assay [17] and in assay [20] was inactive. In addition, the AC50 in assay [3] was 11.1 µM (active) and 16.5 µM (active); in assay [5], 127 nM (active) [middle of 4 runs]; in assay [6], 15.5 µM (active) and 17.5 µM (active); in assay [13], 20.1 µM (active) and 11.1 µM (active); in assay [18], 16.3 µM (active) [middle of 4 runs]; in [19], 16.2 µM (active) [middle of 4 runs].
Regarding `CCCCCCOC(=O)c1ccccc1C(=O)OCCCCCC`, the result in assay [1], in [2], in [3], in [4], in [6] and in [7] was inactive. The outcome in assay [8], in assay [9], in [10], in [12], in assay [13] and in assay [14] was inactive. Moreover, the compound was called inactive in assay [15], in assay [16], in [17], in assay [18], in [19] and in [20]. Moreover, the AC50 in assay [5] is 4.15 µM (active).
In the case of `c1cc2ccc3cccc4ccc(c1)c2c34`, the outcome in [1], in assay [2], in [3], in assay [4], in assay [5] and in assay [6] was inactive. In addition, the result in assay [7], in [8], in assay [9], in [10], in assay [11] and in assay [12] was inactive. Further, the call in assay [13], in assay [14], in assay [15], in assay [16], in assay [17] and in assay [18] was inactive. Also, the outcome in assay [19] and in [20] was inactive.
